Records with an inconclusive call do not appear. Where a call stands in place of a potency, no number is given. Activity calls are given as the source filed them. The call rests on the fitted dose curve; in most records, active means well fitted curve in the direction sought with a large enough effect; inconclusive means small, poorly fitted or top-dose-only effect, or another doubt; inactive means no such curve, though single readings can be large; an effect the other way counts as inactive or inconclusive.
Tests used:
[1] = Quantitative High-Throughput drug screen in 47 multiple myeloma cell lines against the NCATS MIPE library collection: KMS12BM_JCRB cell viability assay (AID 1918971); further: nearly all actives have a fitted effect of over 35% in size
Procedure, shortened: (§1)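 Luminescent ATP measurement with CellTiter-Glo gives viability, scaled between DMSO-only wells (100%) and media-only wells (0%). Cells, 500 per well, faced library compounds for 48 hours at 37C.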

[2] = Quantitative High-Throughput drug screen in 47 multiple myeloma cell lines against the NCATS MIPE library collection: KMS20_JCRB cell viability assay (AID 1918973); further: nearly all actives have a fitted effect of over 45% in size
Procedure, shortened: (§2)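 Inhibition of cell viability is measured here. Each line was plated at 500 cells per well, treated with MIPE 4.0 drugs, kept 48 hours at 37C, then assayed for ATP content by CellTiter-Glo luminescence.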

[3] = Quantitative High-Throughput drug screen in 47 multiple myeloma cell lines against the NCATS MIPE library collection: KMS21BM_JCRB cell viability assay (AID 1918974); conditions: ATP luminescence, 48 h; viability: at 45.8 µM (top of the series)
Procedure, shortened: as §2

[4] = Quantitative High-Throughput drug screen in 47 multiple myeloma cell lines against the NCATS MIPE library collection: KMS26_JCRB cell viability assay (AID 1918975); further: nearly all actives have a fitted effect of over 45% in size
Procedure, shortened: as §1

[5] = Quantitative High-Throughput drug screen in 47 multiple myeloma cell lines against the NCATS MIPE library collection: MMM1_PLB cell viability assay (AID 1918976); further: nearly all actives have a fitted effect of over 35% in size
Procedure, shortened: (§3)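 Inhibition of viability over 48 h was scored by ATP content (CellTiter-Glo) in 500-cell wells. Zero and full viability were defined by media-only and DMSO-only wells.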

[6] = Quantitative High-Throughput drug screen in 47 multiple myeloma cell lines against the NCATS MIPE library collection: MOLP8_DSMZ cell viability assay (AID 1918977); further: nearly all actives have a fitted effect of over 45% in size
Procedure, shortened: as §3

[7] = Quantitative High-Throughput drug screen in 47 multiple myeloma cell lines against the NCATS MIPE library collection: NCIH929_DSMZ cell viability assay (AID 1918978); further: nearly all actives have a fitted effect of over 35% in size
Procedure, shortened: as §3

[8] = Quantitative High-Throughput drug screen in 47 multiple myeloma cell lines against the NCATS MIPE library collection: OCIMY1_PLB cell viability assay (AID 1918979); further: nearly all actives have a fitted effect of over 35% in size
Procedure, shortened: as §3

[9] = Quantitative High-Throughput drug screen in 47 multiple myeloma cell lines against the NCATS MIPE library collection: MM1S_ATCC cell viability assay (AID 1918980); further: nearly all actives have a fitted effect of over 45% in size
Procedure, shortened: as §3

[10] = Quantitative High-Throughput drug screen in 47 multiple myeloma cell lines against the NCATS MIPE library collection: KMS12PE_JCRB cell viability assay (AID 1918972); further: nearly all actives have a fitted effect of over 30% in size
Procedure, shortened: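 Steps: seed 500 cells per well; pin-transfer MIPE 4.0 library; incubate 48 h at 37C, 5% CO2, humidified; add CellTiter-Glo, 5 min room temperature; read luminescence.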
Potency means the concentration at half of the fitted maximal effect.

Row | Structure (SMILES) | Potency [1] | Potency [2] | Potency [3] | Potency [4] | Potency [5] | Potency [6] | Potency [7] | Potency [8] | Potency [9] | Potency [10]
1 | c1cncc(CN2CCC(n3ncc4c(N5CCOCC5)nc(-c5ccc6[nH]ccc6c5)nc43)CC2)c1 | 13.2 µM (active) | 1.18 µM (active) | inactive | 4.69 µM (active) | 7.43 µM (active) | 2.96 µM (active) | 0.332 µM (active) | 16.6 µM (active) | 5.9 µM (active) | –
2 | NC(=O)c1cccc(-c2cccc(OC(=O)NC3CCCCC3)c2)c1 | inactive | – | – | – | – | inactive | inactive | inactive | inactive | inactive
3 | C[C@H]1C[C@H]2[C@@H]3CCC4=CC(=O)C=C[C@]4(C)[C@@H]3C(=O)C[C@]2(C)[C@@]1(O)C(=O)CO | inactive | – | – | – | – | inactive | inactive | – | inactive | inactive
4 | C[C@H](NC(=O)Cc1cc(F)cc(F)c1)C(=O)N[C@H](C(=O)OC(C)(C)C)c1ccccc1 | 4.69 µM (active) | – | – | inactive | – | – | inactive | inactive | inactive | inactive
5 | Nc1nc2c(c(=O)[nH]1)N(C=O)[C@H](CNc1ccc(C(=O)N[C@@H](CCC(=O)O)C(=O)O)cc1)CN2 | inactive | – | – | – | – | – | inactive | inactive | – | inactive
6 | NC(=O)c1ncn([C@@H]2O[C@H](CO)[C@@H](O)[C@@H]2O)c1O | inactive | – | – | – | 2.64 µM (active) | – | inactive | inactive | – | inactive
7 | Oc1ccc([C@@H]2Oc3ccc(O)cc3[C@@H]3CCC[C@@H]32)cc1 | 14.8 µM (active) | – | – | – | – | – | 18.7 µM (active) | – | – | inactive
8 | O=c1[nH]c(=O)n([C@H]2C[C@@H](O)[C@@H](CO)O2)cc1F | 20.9 µM (active) | – | – | – | 18.7 µM (active) | – | – | – | 11.8 µM (active) | 7.43 µM (active)
9 | FC(F)c1nc2ccccc2n1-c1nc(N2CCOCC2)nc(N2CCOCC2)n1 | 1.66 µM (active) | 0.332 µM (active) | – | 0.743 µM (active) | 0.526 µM (active) | 0.132 µM (active) | – | – | 0.59 µM (active) | –
10 | CC[C@H](CC[C@@H](C)[C@H]1CC[C@H]2[C@@H]3CC=C4C[C@@H](O)CC[C@]4(C)[C@@H]3CC[C@]12C)C(C)C | inactive | inactive | inactive | inactive | – | inactive | inactive | inactive | – | –
11 | FC(F)(F)c1ccc(Nc2nc3ccc(Oc4ccnc(-c5ncc(C(F)(F)F)[nH]5)c4)cc3[nH]2)cc1 | 18.7 µM (active) | – | – | – | – | – | – | – | 20.9 µM (active) | 14.8 µM (active)
12 | O=C(Nc1cccc(Nc2ncc(Br)c(NCCc3cnc[nH]3)n2)c1)N1CCCC1 | 18.7 µM (active) | 5.9 µM (active) | – | 10.5 µM (active) | 18.7 µM (active) | 6.62 µM (active) | – | – | 18.7 µM (active) | –
13 | CCCc1nc(C(C)(C)O)c(C(=O)O)n1Cc1ccc(-c2ccccc2-c2nn[nH]n2)cc1 | inactive | – | – | – | – | – | inactive | inactive | – | inactive
14 | Cc1ccc(-n2[nH]c(C)c(N=Nc3cccc(-c4cccc(C(=O)O)c4)c3O)c2=O)cc1C | 23.5 µM (active) | – | – | – | – | 23.5 µM (active) | – | – | 18.7 µM (active) | inactive
15 | C[C@]12CC[C@@H]3c4ccc(O)cc4CC[C@H]3[C@H]1CC[C@H]2O | 33.2 µM (active) | 18.7 µM (active) | 3.32 µM (active) | 5.9 µM (active) | 16.6 µM (active) | – | – | – | 8.33 µM (active) | –
16 | CC1(C)CC(O)CC(C)(C)N1[O] | inactive | – | – | inactive | – | – | inactive | inactive | – | inactive
17 | CCOC(=O)C1=C(C)NC(=S)NC1c1cccc(O)c1 (stereo not given) | 0.0662 µM (active) | – | – | – | – | 0.0372 µM (active) | 0.0372 µM (active) | – | 0.0418 µM (active) | 0.372 µM (active)
18 | CC(C)N(CC[C@H](c1ccccc1)c1cc(CO)ccc1O)C(C)C | inactive | – | – | inactive | – | – | inactive | inactive | – | inactive
19 | COc1ccc(S(=O)(=O)Nc2cccnc2Nc2ccc(O)cc2)cc1 | 0.0743 µM (active) | 0.0833 µM (active) | – | 2.64 µM (active) | – | 1.18 µM (active) | 1.18 µM (active) | – | 0.209 µM (active) | –
20 | CON=C(C(=O)N[C@@H]1C(=O)N2C(C(=O)O)=C(CSC(=O)c3ccco3)CS[C@H]12)c1csc(N)n1 | inactive | inactive | – | inactive | – | – | – | inactive | – | –
21 | Nc1nc(=O)n([C@H]2CSC(CO)O2)cc1F (stereo not given in full) | inactive | inactive | – | inactive | – | – | inactive | inactive | – | –
22 | Cc1nc(NC(=O)N2CCC[C@@H]2C(N)=O)sc1-c1ccnc(C(C)(C)C(F)(F)F)c1 | 10.5 µM (active) | 1.48 µM (active) | inactive | 4.18 µM (active) | 0.59 µM (active) | – | – | 0.0935 µM (active) | 3.32 µM (active) | –

— PubChem BioAssay (NCATS)
